Laboratory results: PubChem BioAssay (NCI)
About 83,000 compounds went through this panel and 20% of them were active in at least one assay; those are over-represented in the sample as a whole.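 Cell lines were cultured in 96-well plates, exposed to a single compound concentration, and assessed for percent growth 48 hours later.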 Unmarked numbers belong to inactive results. Calls of active or inactive are those of the source. How the source made its calls: active means growth percent below 10; inactive means the rest.

Tested on: HCT-15 colon
Test: NCI-60 one-dose screen, 48 h (100 = growth as untreated, 0 = no growth, -100 = all killed)
Conditions: 10 µM unless noted

**Q.** Which growth does the source give for `COc1ccc2c(c1)c(-c1nc(-c3c[nH]c4ncccc34)cs1)cn2C` here?
**A.** 51.6%

**Q.** `O=C(O)c1cccc2c1Cc1cc([N+](=O)[O-])ccc1-2` was tested. Which growth did it give?
**A.** 106%

**Q.** With `CCOc1ccc(NC(=O)c2ccccc2-c2ccccc2C(=O)O)cc1` as the compound, how does the growth read?
**A.** 106%

**Q.** Which growth does the source give for `O=c1c2sc3ncc(Br)cc3c2ncn1-c1cccc(Cl)c1` here?
**A.** 88.5%

Tested on: HT29 colon
Test: as above
Conditions: 10 µM unless noted

**Q.** With `Cn1c(/C(C#N)=C/c2ccc3ccccc3c2)cc2ccccc21` as the compound, how does the growth read?
**A.** 21.8%

**Q.** `Cn1cc(-c2nc(-c3c[nH]c4ncccc34)cs2)c2cc(F)ccc21` was tested. Which growth did it give?
**A.** 19.6%

**Q.** For `CC(=O)N1N=C(c2ccc(C)cc2)CC1c1ccc(Oc2ccc(Br)cc2)cc1` (centres undefined), which growth is on record?
**A.** 79%

**Q.** How did the growth turn out when `NC1=NN=C2N(N)C(=O)c3cnn(-c4ccccc4)c3N2c2nc(-c3ccccc3)cc(-c3ccccc3)c21` was run?
**A.** 102%

**Q.** `Fc1ccc2nc(-c3cc(-c4ccc5c(c4)OCO5)n[nH]3)[nH]c2c1` was tested. Which growth did it give?
**A.** 61.6%

**Q.** How did the growth turn out when `CN(C)c1ccc(-c2ccc(-c3ccc(C(=N)N)c(F)c3)s2)cc1` was run?
**A.** -61.2% (active)

**Q.** Which growth does the source give for `Cc1c(C)c2c(c(C)c1NC(=O)CCCCCCC(=O)O)CCC(C)(CCCC(C)CCCC(C)CCCC(C)C)O2` (centres undefined) here?
**A.** 39.8%

**Q.** For `Cc1cc(C)nc(NC(N)=NCCc2ccccc2)n1`, which growth is on record?
**A.** 13.5%

**Q.** For `C=C(C)[C@@H]1CC[C@]2(C(=O)O)CC[C@]3(C)[C@H](CC[C@@H]4[C@@]5(C)C/C(=C/c6ccc(OC)cc6)C(=O)C(C)(C)[C@@H]5CC[C@]43C)[C@@H]12`, which growth is on record?
**A.** 16%

**Q.** Which growth does the source give for `COc1ccc2[nH]cc(-c3nc(-c4c[nH]c5ncccc45)cs3)c2c1` here?
**A.** 12.1%
